From PubChem BioAssay (NCATS)
Results filed as inconclusive are left out. Active and inactive are the calls of the source. Calls come from the whole dose curve; as a rule, active = well fitted curve in the direction sought with a large enough effect; inconclusive = small, poorly fitted or top-dose-only effect, or another doubt; inactive = no such curve, though single readings can be large; an effect the other way counts as inactive or inconclusive. Where a SMILES comes first, the peptide text is derived from it.

What was measured:
CRL-7250 = normal cell line; assay: Cytotoxic Profiling of Annotated Libraries Using Quantitative High-Throughput Screening (AID 1296008); conditions: Five cell lines viability, CellTiter-Glo ATP luminescence, 48-72 h; max response: stronger effect = lower value; note: nearly all actives have a fitted effect of over 60% in size; for max response: % is set by controls: 0 for no effect and ±100 for the full control effect
In short: (§1)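 Cytotoxicity was measured as CellTiter-Glo ATP luminescence, read after 10 min at room temperature. Compound treatment of the cells lasted 48 or 72 hr at 37 degrees Celsius in a qHTS format.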

HEK293 = assay: as above; conditions: Five cell lines viability, CellTiter-Glo ATP luminescence, 48-72 h; max response: stronger effect = lower value
In short: as §1

HaCat [1] = assay: as above; conditions: Five cell lines viability, CellTiter-Glo ATP luminescence, 48-72 h; max response: stronger effect = lower value
In short: as §1

KB-3-1 = assay: as above; conditions: Five cell lines viability, CellTiter-Glo ATP luminescence, 48-72 h; max response: stronger effect = lower value
In short: as §1

NIH3T3 = assay: as above; conditions: Five cell lines viability, CellTiter-Glo ATP luminescence, 48-72 h; max response: stronger effect = lower value
In short: as §1

HACAT [2] = assay: qHTS assay to identify novel small-molecules to repurpose for Merkel cell carcinoma treatment (AID 1296009); conditions: MCC and control cell lines, CellTiter-Glo viability, 72 h; at 44.8 µM (top of the series) unless noted; note: nearly all actives have a fitted effect of over 60% in size
In short: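 Cell viability measured by CellTiter-Glo following 72 hr compound treatment at 37 degree celsius, with NPC and MIPE libraries tested in 8- and 11-point concentration series.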

C33A = assay: Primary qHTS to identify gynecologic anti-cancer compounds using libraries of approved drugs and bioactive compounds (AID 1345084); conditions: Gynecologic cancer cell panel viability, ATPlite luminescence, 48 h; series mostly up to 57.5 µM; note: nearly all actives have a fitted effect of over 55% in size; note: potency is the fitted concentration of half-maximal effect; for activity change, negative = cytotoxicity: % is set by controls: 0 for no effect and ±100 for the full control effect
In short: (§2)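 Five-point cytotoxicity, 48 h drug exposure at 37 C, 5% CO2, on cells seeded 16 h beforehand. ATP content read by ATPlite luminescence.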

CAOV3 = assay: as above; conditions: Gynecologic cancer cell panel viability, ATPlite luminescence, 48 h; series mostly up to 57.5 µM
In short: as §2

Es-2 = assay: as above; conditions: Gynecologic cancer cell panel viability, ATPlite luminescence, 48 h; series mostly up to 57.5 µM
In short: as §2

HeLa = assay: as above; conditions: Gynecologic cancer cell panel viability, ATPlite luminescence, 48 h; series mostly up to 57.5 µM
In short: as §2

Hek293T = assay: as above; conditions: Gynecologic cancer cell panel viability, ATPlite luminescence, 48 h, control line for the selectivity index; series mostly up to 57.5 µM
In short: as §2

JEG-3 = assay: as above; conditions: Gynecologic cancer cell panel viability, ATPlite luminescence, 48 h; series mostly up to 57.5 µM
In short: as §2

OV90 = assay: as above; conditions: Gynecologic cancer cell panel viability, ATPlite luminescence, 48 h; series mostly up to 57.5 µM
In short: as §2

PA-1 = assay: as above; conditions: Gynecologic cancer cell panel viability, ATPlite luminescence, 48 h; series mostly up to 57.5 µM
In short: as §2

CASKI = assay: as above; conditions: Gynecologic cancer cell panel viability, ATPlite luminescence, 48 h; series mostly up to 57.5 µM
In short: as §2

C/C=C(\C)C(=O)OC1C2(O)CC3=C4CC(=O)OC(c5ccoc5)C4(C)CCC3C(C)(C2=O)C(C(OC(C)=O)C(=O)OC)C1(C)C (stereo not drawn)
inactive: outcome (CRL-7250) | max response (HEK293) -2.36% | outcome (HaCat [1]) | max response (KB-3-1) -3.65% | max response (NIH3T3) 1.4% | outcome (HACAT [2]) inactive [at 17.4 µM] | Potency (C33A) | Potency (CAOV3) | Potency (Es-2) | Potency (HeLa) | Potency (Hek293T) | Potency (JEG-3) | Potency (OV90) | Potency (PA-1)

Cc1nc(-c2cccnc2)sc1C(=O)Nc1ccccc1-c1cn2c(CN3CCOCC3)csc2n1
inactive: max response (CRL-7250) -2.14% | max response (HEK293) -4.67% | outcome (HaCat [1]) | max response (KB-3-1) -10.4% | max response (NIH3T3) -1.07% | outcome (HACAT [2]) | Potency (C33A) | Potency (CAOV3) | Potency (Es-2) | Potency (HeLa) | Potency (Hek293T) | Potency (JEG-3) | Potency (OV90) | Potency (PA-1)

CSCC[C@H](NC(=O)[C@H](CO)NC(=O)[C@H](CCC(=O)O)NC(C)=O)C(=O)N[C@H](C=O)CC(=O)O (Ac-ESMD-aldehyde)
inactive: max response (CRL-7250) 3.88% | max response (HEK293) 0.953% | outcome (HaCat [1]) | max response (KB-3-1) 2.69% | max response (NIH3T3) -20.7% | outcome (HACAT [2]) inactive [at 9.27 µM] | activity change, negative = cytotoxicity (C33A) 13.1% [at 11.6 µM] | activity change, negative = cytotoxicity (CAOV3) 15.6% [at 11.6 µM] | activity change, negative = cytotoxicity (CASKI) 18.4% [at 11.6 µM] | activity change, negative = cytotoxicity (Es-2) 5.54% [at 11.6 µM] | activity change, negative = cytotoxicity (HeLa) 13.1% [at 11.6 µM] | activity change, negative = cytotoxicity (Hek293T) 8.08% [at 11.6 µM] | activity change, negative = cytotoxicity (JEG-3) 19.7% [at 11.6 µM] | activity change, negative = cytotoxicity (OV90) -2.74% [at 11.6 µM] | activity change, negative = cytotoxicity (PA-1) -0.0533% [at 11.6 µM]

CC(C)C[C@H](NC(=O)[C@@H]1O[C@H]1C(=O)O)C(=O)NCCCCN=C(N)N
active: Potency (OV90) 28.2 µM
inactive: max response (CRL-7250) -9.88% | max response (HEK293) -19.1% | outcome (HaCat [1]) | max response (KB-3-1) 2.43% | max response (NIH3T3) 0.0799% | outcome (HACAT [2]) | Potency (C33A) | Potency (CAOV3) | outcome (CASKI) | Potency (Es-2) | Potency (HeLa) | Potency (Hek293T) | Potency (JEG-3) | Potency (PA-1)

CCC(C)C(C(=O)O)N1Cc2c(OCC=C(C)C)c(C)c(OC)c(C(=O)O)c2C1=O (stereo not drawn)
inactive: max response (CRL-7250) 0.564% | max response (HEK293) -3.21% | outcome (HaCat [1]) | outcome (KB-3-1) | max response (NIH3T3) -10.1% | outcome (HACAT [2]) inactive [at 17.4 µM] | Potency (C33A) | Potency (CAOV3) | outcome (CASKI) | Potency (Es-2) | Potency (HeLa) | Potency (Hek293T) | Potency (JEG-3) | Potency (OV90) | Potency (PA-1)

CC(=O)OC12CC(C)C(OC(=O)c3ccccc3)C1/C=C(/C)C(OC(=O)c1ccccc1)CC(=O)C(C)(C)/C=C/C(C)C2=O (stereo not drawn)
inactive: max response (CRL-7250) -26.4% | max response (HEK293) -14.7% | outcome (HaCat [1]) | outcome (KB-3-1) | max response (NIH3T3) 1.94% | outcome (HACAT [2]) inactive [at 17.4 µM] | Potency (C33A) | Potency (CAOV3) | outcome (CASKI) | Potency (HeLa) | Potency (Hek293T) | Potency (OV90) | Potency (PA-1)
active: Potency (Es-2) 2.82 µM

C/C=C1\[C@H](O[C@@H]2O[C@H](CO)[C@@H](O)[C@H](O)[C@H]2O)OC=C(C(=O)OCCc2ccc(O)cc2)[C@H]1CC(=O)OCCc1ccc(O)cc1
inactive: max response (CRL-7250) 0.139% | max response (HEK293) -2.9% | outcome (HaCat [1]) | max response (KB-3-1) -0.75% | max response (NIH3T3) -3.77% | outcome (HACAT [2]) inactive [at 17.4 µM] | Potency (C33A) | Potency (CAOV3) | Potency (Es-2) | Potency (HeLa) | Potency (Hek293T) | Potency (OV90) | Potency (PA-1)

CC[C@@H]1C(=O)O[C@]23C=C[C@@H]4C(C(=O)OC)=CO[C@H](O[C@@H]12)[C@@H]43
inactive: max response (CRL-7250) -23.4% | max response (HEK293) -18.1% | outcome (HaCat [1]) | max response (KB-3-1) -9.89% | max response (NIH3T3) 1.97% | outcome (HACAT [2]) | Potency (C33A) | Potency (CAOV3) | Potency (Es-2) | Potency (Hek293T) | Potency (OV90) | Potency (PA-1)

COc1ccc2c(c1)C=C1Cn3c-2c(C2CCCCC2)c2ccc(cc23)C(=O)NS(=O)(=O)N(C)CCOCCN(C)C1=O
inactive: max response (CRL-7250) -49.9% | max response (HEK293) -78% | outcome (HaCat [1]) | max response (KB-3-1) -5.47% | max response (NIH3T3) -17.2% | outcome (HACAT [2]) | Potency (C33A) | Potency (CAOV3) | outcome (CASKI) | Potency (HeLa) | Potency (Hek293T) | Potency (JEG-3) | Potency (OV90)

CC1(C)C[C@H]2C=C(C=O)[C@]3(C(=O)O)C[C@]3(C)[C@H]2C1
inactive: max response (CRL-7250) -0.156% | max response (HEK293) -14% | outcome (HaCat [1]) | max response (KB-3-1) 6.21% | max response (NIH3T3) 0.712% | outcome (HACAT [2]) | Potency (C33A) | Potency (CAOV3) | outcome (CASKI) | Potency (HeLa) | Potency (Hek293T) | Potency (JEG-3) | Potency (OV90) | Potency (PA-1)

CC(O)CCc1ccc(O[C@@H]2O[C@H](CO)[C@@H](O)[C@H](O)[C@H]2O)cc1 (stereo partly drawn)
inactive: max response (CRL-7250) 0.631% | max response (HEK293) 3.66% | outcome (HaCat [1]) | max response (KB-3-1) 2.69% | max response (NIH3T3) -0.367% | outcome (HACAT [2]) | Potency (C33A) | Potency (CAOV3) | outcome (CASKI) | Potency (Es-2) | Potency (HeLa) | Potency (Hek293T) | Potency (JEG-3) | Potency (PA-1)
